Test results: PubChem BioAssay AID652054 (National Center for Advancing Translational Sciences (NCATS), 2013)
The whole screen tested about 360,000 compounds, of which about 9,100 (2.5%) were called active. About 4% were inconclusive and are not listed. Cut-off read from the data, not from the text of the source: active = max response below about -50%; inconclusive = no clear call, values can overlap the other calls; inactive = above that. The full list was thinned out, with actives kept by preference.

The compounds below were run against D(3) dopamine receptor (Homo sapiens) (UniProt P35462) (assay: qHTS of D3 Dopamine Receptor Antagonist: qHTS). Conditions: D3R cells, DiscoveRx beta-arrestin luminescence, antagonist mode; hits give low values.
Chain of D(3) dopamine receptor (Homo sapiens) (P35462 whole entry, looked up): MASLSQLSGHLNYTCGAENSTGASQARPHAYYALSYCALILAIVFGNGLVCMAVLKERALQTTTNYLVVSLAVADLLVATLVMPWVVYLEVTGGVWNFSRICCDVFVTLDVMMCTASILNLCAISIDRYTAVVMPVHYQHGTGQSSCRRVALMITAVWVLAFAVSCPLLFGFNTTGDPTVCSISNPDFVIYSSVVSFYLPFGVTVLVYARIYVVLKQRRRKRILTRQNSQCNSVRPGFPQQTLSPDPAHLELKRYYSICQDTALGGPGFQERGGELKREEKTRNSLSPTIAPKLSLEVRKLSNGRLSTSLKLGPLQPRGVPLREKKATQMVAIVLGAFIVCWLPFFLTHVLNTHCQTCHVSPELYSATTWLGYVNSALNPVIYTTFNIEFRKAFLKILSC
In short: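 Cells plated overnight at 1500 cells/well, then exposed to library compounds with dopamine controls for 90 minutes at 37 degrees C. DiscoveRx reagent added for 30–60 minutes at room temperature; luminescence read, quantitative HTS format.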
% is set by controls: 0 for no effect and ±100 for the full control effect.

Row | Structure (SMILES) | max response, negative = inhibition
1 | c1ccc(CNCc2ccc(CNCc3ccccc3)cc2)cc1 | -21.6% (inactive)
2 | CN1C[C@@H](CO)O[C@@H](n2cnc3c(N4CCN(CCO)CC4)ncnc32)C1 | 2.48% (inactive)
3 | O[C@H]1CN(Cc2cccs2)[C@@H](c2ccc(Cl)cc2)C[C@@H]1n1cc(C2CC2)nn1 | 8.97% (inactive)
4 | Cc1cccc(N(CC(=O)N2CCCC2)S(C)(=O)=O)c1C | -2.72% (inactive)
5 | Cc1ccc2nc(-c3ccccc3)c(CC3CCCCC3)n2c1 | -9.93% (inactive)
6 | CCOC(=O)c1ccn(S(=O)(=O)c2ccc(C)cc2)c1-c1ccccc1 | -20.6% (inactive)
7 | CCOC(=O)[C@]12CCCC=C1N(CCC1=CCCCC1)C(=O)[C@H](CC(=O)NCCCOC)C2 | 7.2% (inactive)
8 | Cc1ccc([C@@H]2CC(=O)[C@@H]3CN(S(=O)(=O)c4ccc(C)cc4)[C@H](c4ccccc4F)C[C@@H]3N2S(=O)(=O)c2ccc(Cl)cc2)cc1 | 4.51% (inactive)
9 | O=C1c2ccccc2C(c2nc3ccccc3[nH]2)N1c1ccccc1 (stereo not given) | 6.4% (inactive)
10 | COc1ccc(C[C@H]2CN3C(=NC[C@H]3C)N2CCNC(=O)CCC2CCCCC2)cc1 | -71.7% (active)
11 | O=C(Nc1ccc(S(=O)(=O)N2CCc3ccccc3C2)cc1)c1ccccc1 | 19.5% (inactive)
12 | COc1ccccc1NC(=O)[C@H](COCc1ccccc1)NC(=O)OC(C)(C)C | 13.5% (inactive)
13 | COc1ccc(/C=N/NC(=O)CNC(=O)c2ccc(S(=O)(=O)N3CCCC3)cc2)c(OC)c1 | -0.269% (inactive)
14 | CCC(C(=O)Nc1ccc2c(c1)OCCO2)c1ccccc1 (stereo not given) | -13.2% (inactive)
15 | CCOc1ccc(CN2CCN(Cc3c[nH]c4ccccc34)CC2)cc1 | -60% (active)
16 | CC1=C/C(=N\OS(=O)(=O)c2ccccc2)C=CC1=O | -80.7% (active)
17 | COc1ccc(CN2CCC(C)(Oc3cccc(F)c3)C2)c2ccccc12 (stereo not given) | -6.36% (inactive)
18 | CCNC(=O)c1cc2c(c(-c3cccc(-c4cncnc4)c3)n1)[C@H](CCO)N(C(C)=O)C2 | -53.7% (active)
19 | N#Cc1cccc(NC(=O)CN2CCCCCC2)c1 | -64.8% (active)
20 | CCc1c(-c2ccc(F)cc2)ncn1Cc1cccc(-c2ccccc2)c1 | -10.3% (inactive)
21 | C[C@@H]1CN([C@H](C)CO)S(=O)(=O)c2ccc(C#CC3CCCCC3)cc2O[C@H]1CN(C)C(=O)Cc1ccncc1 | -18.9% (inactive)
22 | COc1ccc(C2CC(c3cccc(OC)c3)=NN2c2ccc(S(N)(=O)=O)cc2)cc1 (stereo not given) | 17.8% (inactive)

Row | Structure (SMILES) | max response, negative = inhibition
23 | O=C(NN=Cc1ccc2c(c1)CCC2)c1ccccc1O | 10.4% (inactive)
24 | O=C(COc1ccccc1[N+](=O)[O-])NC1CC1 | 16.3% (inactive)
25 | CCN(CC)c1ncnc2c1ncn2[C@H]1CN(Cc2cccs2)C[C@@H](CO)O1 | -18.3% (inactive)
26 | O=C(N[C@H]1CC[C@H](CC(=O)N2CCCCC2)O[C@@H]1CO)c1cccc(F)c1 | 1.98% (inactive)
27 | C[C@H](CO)N1C[C@H](C)[C@@H](CN(C)C(=O)c2cnccn2)Oc2ncc(Br)cc2C1=O | -23.4% (inactive)
28 | CC(=O)Nc1cccc(NC(=O)c2ccc3c(c2)CCN3S(C)(=O)=O)c1 | -9.74% (inactive)
29 | Cc1ccc(S(=O)(=O)N/N=C\c2cc3c(cc2[N+](=O)[O-])OCO3)cc1 | -4.05% (inactive)
30 | NC(=O)CSc1nnc(NC(=O)c2ccc(Br)o2)s1 | 4.15% (inactive)
31 | CN(C)CCNC(=O)Nc1cccc(Cl)c1Cl | -70.3% (active)
32 | O=C1NC[C@H](Cc2ccc(O)cc2)N(C[C@H]2CCCN2C[C@H](Cc2ccccc2)N2C[C@H](Cc3ccccc3)N(CCc3ccccc3)C(=O)C2=O)C1=O | -27.9% (inactive)
33 | Nc1nc2c(ncn2[C@@H]2O[C@H](CNCc3ccc(OCCCN4CCOCC4)cc3)[C@@H](O)[C@H]2O)c(=O)[nH]1 | -3.82% (inactive)
34 | OC(COc1ccc2c(c1)CCC2)CN1CCN(c2cccc(Cl)c2)CC1 (stereo not given) | 0% (inactive)
35 | Cc1cc(OCCCN2CCN(Cc3ccccc3)CC2)ccc1[N+](=O)[O-] | -14.9% (inactive)
36 | COCC(C)NCc1cc(Br)ccc1OC (stereo not given) | 13.9% (inactive)
37 | OCCC1CN(Cc2cccc(OC3CCCC3)c2)CCN1Cc1ccsc1 (stereo not given) | -81.9% (active)
38 | OCCC#Cc1ccc(N2C(c3ccsc3)=Cc3ccc(F)cc3C2c2c[nH]c3ccccc23)cc1 (stereo not given) | -3.75% (inactive)
39 | COCCNC(=O)C1CCCN(Cc2ccccc2Cl)CC1 (stereo not given) | 57.8% (inactive)
40 | CCOC(=O)c1c(NC(=O)COC(=O)c2ccc(S(=O)(=O)C(F)F)cc2)sc(C(=O)N(C)C)c1C | 13% (inactive)
41 | Cc1ccc(N(C(=O)c2ccc(S(=O)(=O)N(C)C)cc2)C2C=CS(=O)(=O)C2)cc1 (stereo not given) | -16.5% (inactive)
42 | CCCc1ccc(C(O)c2ncc(-c3cccc(OC)c3)[nH]2)cc1 (stereo not given) | 0% (inactive)
43 | CCC(C)(C)n1nnnc1C(c1cccs1)N1CCN(Cc2ccccc2)CC1 (stereo not given) | -56.8% (active)
44 | Cc1ccc(-c2nc(CSCC(=O)NC3CCN(Cc4ccccc4)CC3)c(C)o2)cc1 | -76.3% (active)

Row | Structure (SMILES) | max response, negative = inhibition
45 | COC(=O)C[C@H]1C=C[C@H](NC(=O)c2ccc(F)cc2)[C@@H](CO)O1 | 0% (inactive)
46 | CC1=NN(c2ccc(Cl)c(C(=O)O)c2)C(=O)/C1=C/c1ccc(-c2ccccc2[N+](=O)[O-])o1 | 8.21% (inactive)
47 | O=C1NN(c2ccccc2)C(=O)/C1=C/c1ccc(-c2cccc(C(=O)O)c2)o1 | -54.9% (active)
48 | COc1ccc(NC(=O)C2Cc3c(-c4ccc(Cl)cc4)ccnc3O2)cc1 (stereo not given) | 28.4% (inactive)
49 | CC1(C)Cc2ccccc2-c2nc(CN3CCOCC3)[nH]c(=O)c21 | 8.19% (inactive)
50 | CCN(CC)CCNC(=O)c1cc(S(C)(=O)=O)ccc1OC | -60.5% (active)
51 | CCC(C(=O)NC1CCCC1)N(C(=O)Cn1nnc(-c2ccc(C)o2)n1)c1ccc(OC)c(OC)c1 (stereo not given) | 8.45% (inactive)
52 | CC(C)C[C@@H](COCc1ccc(Cl)cc1)N1CCN(C(=O)c2ccc(Cl)cc2Cl)CCC1=O | 11.5% (inactive)
53 | N#Cc1cccc(NC(=O)c2cc(C3CCCCN3C(=O)CCc3ccccc3)on2)c1 (stereo not given) | -8.91% (inactive)
54 | CC(C)(C)N1C(=O)c2c(C(=O)OCc3ccccc3)[nH]c(-c3ccccc3)c2C1=O | -3.03% (inactive)
55 | CC1CN(CCCOc2ccccc2-c2ccccc2)CC(C)O1 (stereo not given) | -29.6% (inactive)
56 | NC(=O)c1ccc(NC(=O)COC(=O)c2ccc([N+](=O)[O-])cc2)cc1 | -15.1% (inactive)
57 | O=C(NCc1ccccc1)C1c2ccccc2OCC(=O)N1C1CC1 (stereo not given) | 3.07% (inactive)
58 | CCCC(NS(=O)(=O)c1ccc(OC)cc1)C(=O)O (stereo not given) | -4.83% (inactive)
59 | O=C(COc1ccc(Cl)cc1)NCCC1=CCCCC1 | -11.2% (inactive)
60 | Cc1[nH]c2ccccc2c1C(=O)c1cc([C@H](NC(=O)OC(C)(C)C)C(C)C)sc1N | 17.9% (inactive)
61 | O[C@@H]1C[C@H](c2ccccc2)N(Cc2cccs2)C[C@H]1n1cc(C2CC2)nn1 | 2.45% (inactive)
62 | Cc1ccc2c(c1)C1CN(C)CCC1N2S(=O)(=O)c1cccc(F)c1 (stereo not given) | -54.7% (active)
63 | CC(C)NC(=O)C1(C)CCCCN1Cc1cccc(C(F)(F)F)c1 (stereo not given) | 0% (inactive)
64 | Cn1nccc1C(=O)N1CCCC(C(=O)c2ccc(Oc3ccccc3)cc2)C1 (stereo not given) | 22.9% (inactive)
65 | Cc1cccc(CN2CCN(C3CN(Cc4ccccc4)S(=O)(=O)C3)CC2)c1 (stereo not given) | -8.28% (inactive)
66 | CCCCC(=O)N(C)c1c(CC)nc2c(OCc3ccc(S(C)(=O)=O)cc3)cccn12 | 0% (inactive)

Row | Structure (SMILES) | max response, negative = inhibition
67 | COc1ccc(C(C)(NC(C)=O)c2nc(-c3ccc(S(C)(=O)=O)cc3)cs2)cc1 (stereo not given) | 0.123% (inactive)
68 | Cc1cc2cc3c(cc2nc1SCC(=O)Nc1c(C)cccc1C)CCC3 | -74.6% (active)
69 | CC1(C)OC(=O)C2=C(C[C@@H](C3CC3)O[C@H]2c2ccc(Cl)cc2)O1 | 49.4% (inactive)
70 | O=[N+]([O-])c1ccc(N2CCN(c3ccc(F)cc3)CC2)cn1 | 1.91% (inactive)
71 | CSCCC(C(=O)NC(C)(C)C)n1c(-c2ccccc2)nc2ccccc21 (stereo not given) | -15.5% (inactive)
72 | O=C(CC(CC(=O)c1ccccc1)c1ccco1)c1ccccc1 | 11.4% (inactive)
73 | Cc1ccc(CN2CCN(/N=C/c3cccnc3)CC2)c(C)c1 | -15% (inactive)
74 | CCN(CC)CCCN=Cc1c(O)n(-c2ccc(C)cc2)c(=O)c2ccccc12 | 9.43% (inactive)
75 | CCN(CC)CCn1c2c(c(SCC(=O)Nc3nc4ccccc4s3)nc1=O)CCCC2 | -4.31% (inactive)
76 | CCOC(=O)[C@]12CCCC=C1N(Cc1ccc(Cl)cc1Cl)C(=O)[C@H](CC(=O)N1CCCCC1)C2 | -25.8% (inactive)
77 | CC(=O)Nc1cc(-c2cccc(CO)c2)cn2c(-c3cccc(C(F)(F)F)c3)cnc12 | -52.6% (active)
78 | O=C(CN1CCN(Cc2ccccc2)CC1)NC(c1ccccc1)c1ccccc1 | -9.3% (inactive)
79 | O=C(/C=C/c1ccc(Cl)c([N+](=O)[O-])c1)c1ccc(O)cc1 | -79.6% (active)
80 | Cc1ccc(S(=O)(=O)N2CCOCC2)cc1NC(=O)c1ccncc1 | -9.56% (inactive)
81 | CCOC(=O)C1CCN(C(=O)COc2cccc3ccccc23)CC1 | 2.44% (inactive)
82 | CCCCOCCCNC(=O)c1ccccc1OCC | -16.2% (inactive)
83 | C[C@H]1CN([C@@H](C)CO)C(=O)c2cc(-c3cccc(F)c3)cnc2O[C@@H]1CN(C)S(C)(=O)=O | 17.3% (inactive)
84 | O=C(COc1ccc(S(=O)(=O)N2CCCC2)cc1[N+](=O)[O-])N1CCCCC1 | -6.05% (inactive)
85 | CCc1nc2ccc(C(=O)NCc3ccc(OC)cc3)cn2c1N(CC)Cc1cccc(Br)c1 | 0% (inactive)
